{"source": "PubChem BioAssay AID540333", "about": "(Southern Research Specialized Biocontainment Screening …, 2011)", "note": "Screen size: about 10,000 compounds; about 320 (3.2%) were called active. The list comes from a sample in which actives are over-represented; it also holds similar structures and randomly drawn compounds. A number with no mark means an inactive call. Rule as the data show it: active = CPE inhibition mostly above about 9.1% (no sharp cut-off); inactive = mostly below about 7.2%."}
{"assay": "antivirals protecting cells from dengue CPE – CPE readout, HTS (AID 540333)", "conditions": "Dengue virus CPE inhibition in host cells, at 20 µM; stronger effect = higher value"}
{"smiles": "CC(C)(C)c1nnc(N/N=C/c2ccc(Br)cc2)n(N)c1=O", "CPE inhibition": "27.6% (active)"}
{"smiles": "CCOP(=O)(OCC)C(Nc1ccccc1)c1cc(OC)ccc1OC", "note": "(stereo not drawn)", "CPE inhibition": "inactive"}
{"smiles": "N#Cc1cc(NCC2CCCO2)c([N+](=O)[O-])cc1C#N", "note": "(stereo not drawn)", "CPE inhibition": "0.075%"}
{"smiles": "Cc1ccc(C)c(NC(=O)COC(=O)c2cccc3c2C(=O)c2ccccc2C3=O)c1", "CPE inhibition": "0.805%"}
{"smiles": "COc1cc(CN(C2CCCCC2C)S(=O)(=O)c2ccc(S(=O)(=O)NC3CC3)cc2)cc(OC)c1OC", "note": "(stereo not drawn)", "CPE inhibition": "19.9% (active)"}
{"smiles": "COC(=O)CN1C(c2cccc(Cl)c2)=Nc2ccc(Cl)cc2C1c1ccccc1", "note": "(stereo not drawn)", "CPE inhibition": "14.1% (active)"}
{"smiles": "CC(C)COP(=O)(c1ccc(N(C)C)cc1)C(Nc1ccccc1)c1cccnc1", "note": "(stereo not drawn)", "CPE inhibition": "0.73%"}
{"smiles": "Cc1cc(C)c2[nH]c(=O)c(CN(Cc3cccs3)C(=S)NCC3CCCO3)cc2c1", "note": "(stereo not drawn)", "CPE inhibition": "2.9%"}
{"smiles": "O=C(Nc1cccc(Cl)c1)c1ccc(Cn2cc(Cl)cn2)cc1", "CPE inhibition": "inactive"}
{"smiles": "c1ccc2c(c1)CCN(c1nc(CN3CCOCC3)nc3sc4c(c13)CCCC4)C2", "CPE inhibition": "7.32%"}
{"smiles": "Cc1ccc(NNC(=O)C(O)(c2cccc(C(F)(F)F)c2)c2cccc(C(F)(F)F)c2)cc1", "CPE inhibition": "7.56%"}
{"smiles": "CN(C)S(=O)(=O)c1cccc(NC(=O)COC(=O)/C=C/c2ccco2)c1", "CPE inhibition": "inactive"}
{"smiles": "CCOc1ccc(C(=O)Nc2ccc(-c3nc4ccccc4[nH]3)cc2)cc1[N+](=O)[O-]", "CPE inhibition": "8.47% (active)"}
{"smiles": "Cc1ccc(C(=O)c2ccccc2C(=O)OCC(=O)NCCc2ccc(Cl)cc2Cl)cc1", "CPE inhibition": "22.8% (active)"}
{"smiles": "COC(=O)[C@@]1(Cc2ccc(F)cc2)[C@H]2c3cc(C(=O)N(C)C)n(C[C@H](O)CO)c3C[C@H]2CN1C(=O)c1ccccc1", "CPE inhibition": "0.25%"}
{"smiles": "CCCCN1CC(=O)N2[C@H](c3ccc(OC)cc3)[C@@H]3C(=O)N(CC)C(=O)[C@@H]3[C@]2(C)C1=O", "CPE inhibition": "inactive"}
{"smiles": "CCc1cccc(C)c1NC(=O)CSc1nc(-c2ccccc2F)nc2nc[nH]c12", "CPE inhibition": "inactive"}
{"smiles": "Cc1ccccc1-n1c(C)nnc1SCC(=O)NC1CCCc2ccccc21", "note": "(stereo not drawn)", "CPE inhibition": "0.065%"}
{"smiles": "CCC(=O)N/N=C(\\C)CC(=O)Nc1ccc(Cl)cc1", "CPE inhibition": "0.01%"}
{"smiles": "CC[C@@]12C(=O)N(c3cccc(Cl)c3)C(=O)N1[C@H](c1ccc(Br)cc1)[C@@H]1C(=O)N(C(C)(C)C)C(=O)[C@@H]12", "CPE inhibition": "23.6% (active)"}
{"smiles": "CCOC(=O)[C@@H]1[C@H]2COc3cc(OC)ccc3[C@@H]2N2C(=O)N(c3ccccc3)C(=O)[C@]12C", "CPE inhibition": "0.065%"}
{"smiles": "COc1ccc(N=Cc2cc3c(cc2O)OC(N)=C(C#N)C3c2ccccc2)cc1", "note": "(stereo not drawn)", "CPE inhibition": "13.1% (active)"}
{"smiles": "Cc1cccc(C)c1NC1=C(Cl)C(=O)OC1OC(C)C", "note": "(stereo not drawn)", "CPE inhibition": "inactive"}
{"smiles": "COC(=O)c1ccc(CSc2nnc(CS(=O)Cc3ccc(Br)cc3)n2-c2ccccc2)cc1", "note": "(stereo not drawn)", "CPE inhibition": "9.53%"}
{"smiles": "COc1ccc(NS(=O)(=O)c2ccc(C)c(NC(=O)NC3CCCCC3)c2)cc1", "CPE inhibition": "7.27% (active)"}
{"smiles": "COCCNC(=O)c1onc(CSc2ccc(F)c(F)c2)c1C(=O)NCCOC", "CPE inhibition": "inactive"}
{"smiles": "CC(O)c1nc2ccccc2n1Cc1ccc([N+](=O)[O-])cc1", "note": "(stereo not drawn)", "CPE inhibition": "inactive"}
{"smiles": "CCCc1nc2c(c(=O)c3ccccc3n2C)c(=O)n1C1CCCCCC1", "CPE inhibition": "inactive"}
{"smiles": "Cc1ccc(C2(CCN)CCOC(C(C)C)C2)cc1", "note": "(stereo not drawn)", "CPE inhibition": "7.74% (active)"}
{"smiles": "CN(CC(=O)Nc1ccc(Cl)c(Cl)c1)C(=O)/C=C/c1ccc(F)cc1", "CPE inhibition": "0.95%"}
{"smiles": "COc1ccc(C(=O)n2cc(C(=O)c3cc(C)ccc3O)cn2)cc1", "CPE inhibition": "inactive"}
{"smiles": "CCCCCC(=O)Nc1nc(C)c(-c2csc(Nc3cc(Cl)ccc3C)n2)s1", "CPE inhibition": "inactive"}
{"smiles": "Oc1cccc(/C=N/Nc2ncnc3c2ncn3Cc2ccccc2)c1", "CPE inhibition": "inactive"}
{"smiles": "CC1=NN(c2ccccc2)C(=O)/C1=C\\c1cc(C)n(-c2ccccc2)c1C", "CPE inhibition": "1.6%"}
{"smiles": "COCCNC(=O)c1onc(CSc2cccc(OC)c2)c1C(=O)NCCOC", "CPE inhibition": "0.425%"}
{"smiles": "CCN(C(=O)COC(=O)/C=C/c1ccc(O)c(OC)c1)C1CCS(=O)(=O)C1", "note": "(stereo not drawn)", "CPE inhibition": "0.935%"}
{"smiles": "Fc1ccc(NC(=S)N2CCCC2)cc1Cl", "CPE inhibition": "0.335%"}
{"smiles": "Cc1ccc(C(=O)N/C(=C/c2ccco2)C(=O)NCCc2c[nH]c3ccccc23)cc1", "CPE inhibition": "0.17%"}
{"smiles": "Oc1c(C=C2N=c3ccccc3=N2)sc(=S)n1-c1ccccc1", "CPE inhibition": "1.34%"}
{"smiles": "O=C(Nc1ccccc1)c1ccc(NCCc2ccccc2)c([N+](=O)[O-])c1", "CPE inhibition": "13.8% (active)"}
{"smiles": "CCn1c(SCc2nc3scc(-c4ccccc4)c3c(=O)[nH]2)nnc1-c1cccs1", "CPE inhibition": "inactive"}
{"smiles": "O=C1CC(c2ccccc2)Sc2nc(-c3ccccc3)c(-c3ccccc3)n21", "note": "(stereo not drawn)", "CPE inhibition": "inactive"}
{"smiles": "CC(=O)Nc1sc(C)c(C)c1C(=O)OCC(=O)N(CC(C)C)C1CCS(=O)(=O)C1", "note": "(stereo not drawn)", "CPE inhibition": "1.31%"}
{"smiles": "CCN(CC)c1ccc(C(=O)OCC(=O)Nc2sccc2C#N)cc1", "CPE inhibition": "inactive"}
{"smiles": "O=C(OC(C(=O)Nc1ccc(Cl)cc1C(F)(F)F)c1ccccc1)c1c(Cl)cccc1Cl", "note": "(stereo not drawn)", "CPE inhibition": "21.7% (active)"}
{"smiles": "O=C(Nc1cccc(Cl)c1)c1ccc(F)c(S(=O)(=O)NCc2ccc3c(c2)OCO3)c1", "CPE inhibition": "5.79%"}
{"smiles": "Cc1c(C#N)c(N)nc2c3c(sc12)NC(=O)CC3c1ccc(Cl)cc1", "note": "(stereo not drawn)", "CPE inhibition": "0.18%"}
{"smiles": "CC(C)NC(=O)/C(C#N)=C/c1cccc(NC(=O)c2ccccc2Cl)c1", "CPE inhibition": "3.16%"}
{"smiles": "Cn1c2ccccc2c(=O)c2c(=O)n(C3CCCCCC3)c(C3CCCCC3)nc21", "CPE inhibition": "inactive"}
{"smiles": "Cc1ccc(OCC(=O)Nc2cc(S(=O)(=O)N3CCCCC3)ccc2C)c([N+](=O)[O-])n1", "CPE inhibition": "3.06%"}
{"smiles": "Fc1cccc(NC(=S)NCCN2CCOCC2)c1", "CPE inhibition": "0.255%"}
{"smiles": "CCN1CCCC1CN(Cc1cc2ccc(C)cc2[nH]c1=O)C(=S)Nc1ccccc1OC", "note": "(stereo not drawn)", "CPE inhibition": "inactive"}
{"smiles": "Clc1ccc(C2[C@H]3CN(CC4CCCCC4)[C@H](c4ccccc4)C34CC2(c2ccccc2)C4)cn1", "note": "(stereo partly drawn)", "CPE inhibition": "4.18%"}
{"smiles": "COc1ccc(OCCCC(=O)Nc2cccc([N+](=O)[O-])c2C)cc1", "CPE inhibition": "inactive"}
{"smiles": "CC(C)(C)OC(=O)CNC(=O)c1[nH]cnc1C(=O)NC1CCN(C(=O)OC(C)(C)C)CC1", "CPE inhibition": "inactive"}
{"smiles": "Cc1ccc(Cn2c(SCC(=O)N3CC(=O)Nc4ccccc43)nc3ccccc3c2=O)cc1", "CPE inhibition": "22.3% (active)"}
{"smiles": "COc1ccc(NC(=O)CN2CCC(Cc3ccccc3)CC2)cc1S(=O)(=O)N1CCOCC1", "CPE inhibition": "0.605%"}
{"smiles": "Cc1cc(Br)ccc1SCC(=O)OCC(=O)NC(C)c1ccccc1", "note": "(stereo not drawn)", "CPE inhibition": "0.13%"}
